Experimental data: PubChem BioAssay AID1159580 (chemical genetic matrix, 2015)
In all, about 5,500 compounds went through this assay and about 2,000 (36%) were called active. Inconclusive results (about 18%) are left out. Cut-off read from the data, not from the text of the source: active = normalized growth mostly below about 0.91 (no sharp cut-off); inconclusive = no clear call, values can overlap the other calls; inactive = mostly above about 0.92. This is one part of the list.

Assay: chemical genetic growth profiling, strain panel (AID 1159580);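 note: tested at 20 µM; growth read once vehicle control cultures reached saturation at 30 °C; 1 = growth at the plate median or of vehicle wells; lower values mean less growth of the strain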
Conditions: growth OD

Measured: normalized growth

CON
inactive: S. cerevisiae deletion strains, locus YJR075W, strain HOC1, stronger effect = lower value 1.02 | S. cerevisiae deletion strains, locus YKL009W, strain mrt4, stronger effect = lower value 0.978 | S. cerevisiae deletion strains, locus YKL068W, stronger effect = lower value 0.992 | S. cerevisiae deletion strains, locus YKL085W, strain MDH1 (second series), stronger effect = lower value 1.04 | S. cerevisiae deletion strains, locus YKL085W, strain MDH1, stronger effect = lower value 1.04 | S. cerevisiae deletion strains, locus YKL160W, strain elf1, stronger effect = lower value 1.06 | S. cerevisiae deletion strains, locus YKL190W, strain CNB1, stronger effect = lower value 1 | S. cerevisiae deletion strains, locus YKR001C, strain vps1, stronger effect = lower value 0.989 | S. cerevisiae deletion strains, locus YKR026C, strain gcn3, stronger effect = lower value 0.993 | S. cerevisiae deletion strains, locus YKR091W, strain srl3, stronger effect = lower value 0.998 | S. cerevisiae deletion strains, locus YLL001W, strain dnm1, stronger effect = lower value 1 | S. cerevisiae deletion strains, locus YLL026W, stronger effect = lower value 1.01 | S. cerevisiae deletion strains, locus YLL041C, strain sdh2, stronger effect = lower value 0.988 | S. cerevisiae deletion strains, locus YLR027C, strain aat2, stronger effect = lower value 1.01 | S. cerevisiae deletion strains, locus YLR039C, strain RIC1, stronger effect = lower value 1.01 | S. cerevisiae deletion strains, locus YLR058C, strain SHM2, stronger effect = lower value 1.01 | S. cerevisiae deletion strains, locus YLR102C, strain apc9, stronger effect = lower value 0.989 | S. cerevisiae deletion strains, locus YLR113W, strain HOG1, stronger effect = lower value 0.988 | S. cerevisiae deletion strains, locus YLR221C, strain rsa3, stronger effect = lower value 0.984 | S. cerevisiae deletion strains, locus YLR258W, strain gsy2, stronger effect = lower value 1.01 | S. cerevisiae deletion strains, locus YLR262C, strain YPT6 (second series), stronger effect = lower value 0.999 | S. cerevisiae deletion strains, locus YLR262C, strain YPT6, stronger effect = lower value 1.01 | S. cerevisiae deletion strains, locus YLR268W, strain sec22, stronger effect = lower value 0.995 | S. cerevisiae deletion strains, locus YLR320W, strain mms22, stronger effect = lower value 1.02 | S. cerevisiae deletion strains, locus YLR330W, strain CHS5, stronger effect = lower value 1.01 | S. cerevisiae deletion strains, locus YLR342W, strain FKS1 (second series), stronger effect = lower value 0.999 | S. cerevisiae deletion strains, locus YLR342W, strain FKS1, stronger effect = lower value 1.01 | S. cerevisiae deletion strains, locus YLR357W, strain rsc2, stronger effect = lower value 0.97 | S. cerevisiae deletion strains, locus YLR370C, strain arc18, stronger effect = lower value 1.04 | S. cerevisiae deletion strains, locus YLR371W, strain rom2, stronger effect = lower value 0.99 | S. cerevisiae deletion strains, locus YLR384C, strain iki3, stronger effect = lower value 1.01 | S. cerevisiae deletion strains, locus YLR418C, strain cdc73, stronger effect = lower value 1.03 | S. cerevisiae deletion strains, locus YML016C, strain PPZ1, stronger effect = lower value 1 | S. cerevisiae deletion strains, locus YML032C, strain rad52, stronger effect = lower value 1.01 | S. cerevisiae deletion strains, locus YML120C, strain ndi1, stronger effect = lower value 1 | S. cerevisiae deletion strains, locus YML124C, strain tub3, stronger effect = lower value 0.987 | S. cerevisiae deletion strains, locus YMR058W, strain fet3, stronger effect = lower value 0.998 | S. cerevisiae deletion strains, locus YMR078C, strain ctf18, stronger effect = lower value 0.99 | S. cerevisiae deletion strains, locus YMR125W, strain sto1, stronger effect = lower value 0.987 | S. cerevisiae deletion strains, locus YMR129W, stronger effect = lower value 1.02 | S. cerevisiae deletion strains, locus YMR205C, strain PFK2, stronger effect = lower value 1 | S. cerevisiae deletion strains, locus YMR223W, strain ubp8, stronger effect = lower value 0.993 | S. cerevisiae deletion strains, locus YMR231W, strain pep5, stronger effect = lower value 0.996 | S. cerevisiae deletion strains, locus YMR263W, strain SAP30, stronger effect = lower value 1 | S. cerevisiae deletion strains, locus YMR307W, strain GAS1, stronger effect = lower value 1.09 | S. cerevisiae deletion strains, locus YNL067W, strain RPL9B, stronger effect = lower value 1.03 | S. cerevisiae deletion strains, locus YNL071W, strain lat1, stronger effect = lower value 0.985 | S. cerevisiae deletion strains, locus YNL153C, strain GIM3, stronger effect = lower value 1.04 | S. cerevisiae deletion strains, locus YNL183C, strain NPR1, stronger effect = lower value 0.927 | S. cerevisiae deletion strains, locus YNL209W, strain ssb2, stronger effect = lower value 1.01 | S. cerevisiae deletion strains, locus YNL233W, strain BNI4, stronger effect = lower value 1.04 | S. cerevisiae deletion strains, locus YNL248C, strain rpa49, stronger effect = lower value 1.02 | S. cerevisiae deletion strains, locus YNL250W, strain rad50, stronger effect = lower value 0.99 | S. cerevisiae deletion strains, locus YNL271C, strain bni1, stronger effect = lower value 0.986 | S. cerevisiae deletion strains, locus YNL298W, strain CLA4, stronger effect = lower value 0.981 | S. cerevisiae deletion strains, locus YNL307C, strain MCK1, stronger effect = lower value 0.993 | S. cerevisiae deletion strains, locus YNL322C, strain KRE1 (second series), stronger effect = lower value 1.01 | S. cerevisiae deletion strains, locus YNR049C, strain mso1, stronger effect = lower value 1 | S. cerevisiae deletion strains, locus YNR052C, strain pop2, stronger effect = lower value 0.978 | S. cerevisiae deletion strains, locus YOL006C, strain TOP1, stronger effect = lower value 1.08 | S. cerevisiae deletion strains, locus YOL012C, strain htz1 1.2 | S. cerevisiae deletion strains, locus YOL147C, strain pex11, stronger effect = lower value 0.998 | S. cerevisiae deletion strains, locus YOR001W, strain rrp6, stronger effect = lower value 0.968 | S. cerevisiae deletion strains, locus YOR061W, strain CKA2, stronger effect = lower value 1 | S. cerevisiae deletion strains, locus YOR069W, strain VPS5, stronger effect = lower value 0.993 | S. cerevisiae deletion strains, locus YOR070C, strain gyp1, stronger effect = lower value 1.02 | S. cerevisiae deletion strains, locus YOR080W, strain dia2, stronger effect = lower value 0.996 | S. cerevisiae deletion strains, locus YOR083W, strain WHI5, stronger effect = lower value 1.03 | S. cerevisiae deletion strains, locus YOR106W, strain vam3, stronger effect = lower value 1.02 | S. cerevisiae deletion strains, locus YOR136W, strain idh2, stronger effect = lower value 0.98 | S. cerevisiae deletion strains, locus YOR144C, strain elg1, stronger effect = lower value 0.995 | S. cerevisiae deletion strains, locus YOR184W, strain ser1, stronger effect = lower value 0.958 | S. cerevisiae deletion strains, locus YOR231W, strain MKK1, stronger effect = lower value 1.04 | S. cerevisiae deletion strains, locus YOR265W, strain rbl2, stronger effect = lower value 1.01 | S. cerevisiae deletion strains, locus YOR270C, strain vph1, stronger effect = lower value 1.04 | S. cerevisiae deletion strains, locus YOR290C, strain snf2, stronger effect = lower value 1.07 | S. cerevisiae deletion strains, locus YOR316C, strain cot1, stronger effect = lower value 0.983 | S. cerevisiae deletion strains, locus YPL051W, strain arl3, stronger effect = lower value 1.04 | S. cerevisiae deletion strains, locus YPL055C, strain LGE1, stronger effect = lower value 1.09 | S. cerevisiae deletion strains, locus YPL078C, strain atp4, stronger effect = lower value 1.04 | S. cerevisiae deletion strains, locus YPL106C, strain sse1, stronger effect = lower value 1.01 | S. cerevisiae deletion strains, locus YPL240C, strain hsp82, stronger effect = lower value 1 | S. cerevisiae deletion strains, locus YPL256C, strain CLN2, stronger effect = lower value 0.993 | S. cerevisiae deletion strains, locus YPR119W, strain clb2, stronger effect = lower value 0.99 | S. cerevisiae deletion strains, locus YPR141C, strain kar3, stronger effect = lower value 0.989 | S. cerevisiae deletion strains, locus YPR163C, strain tif3, stronger effect = lower value 0.991 | S. cerevisiae deletion strains, locus YPR167C, strain met16, stronger effect = lower value 0.984 | S. cerevisiae deletion strains, strain wtn01, stronger effect = lower value 0.978 | S. cerevisiae strains, strain wild type, stronger effect = lower value 0.997
